Measured values reported in PubChem BioAssay (NCI).
Compounds without any hit were thinned out: in the full panel of roughly 83,000, 20% have a hit.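 Testing used 96-well plates and a 48-hour single-concentration exposure. Example: -40 means 40% of the starting cells died.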 A number with no mark means an inactive call. The source made the active and inactive calls. The calls were made as follows: active = growth percent below 10; inactive = the rest.

test system: K-562 leukemia; test: NCI-60 one-dose screen, 48 h (100 = growth as untreated, 0 = no growth, -100 = all killed); conditions: 10 µM unless noted

Compound	growth
CCCCCSB(SCCCCC)c1ccccc1	112%
c1ccc(CNc2ccc3nc(CCC4CCCCC4)[nH]c3c2)cc1	14.6%
S=c1ssnc1-c1cccs1	73.3%
O=C(/C=C/c1ccc(Br)cc1)c1ccc(-n2cc(CN3CCN(c4cc5c(cc4F)c(=O)c(C(=O)O)cn5C4CC4)CC3)nn2)cc1	51.5%
COc1ccc(Cc2cnc(NC(=O)c3sc4ccccc4c3Cl)s2)cc1	7% (active)
N#C/C(=C\c1ccc(Cl)cc1Cl)C(=O)Nc1ncc(Cc2ccc(Cl)c(Cl)c2)s1	25.5%
N#Cc1c(-c2cccc([N+](=O)[O-])c2)cc(-c2ccc(Nc3nc(Nc4ccc(F)cc4)nc(Nc4ccc(F)cc4)n3)cc2)nc1N	80.3%
O=C(CCCCCCN1CC(=O)N2[C@@H](c3ccc(Cl)cc3)c3[nH]c4ccccc4c3C[C@H]2C1=O)NO	29.7%
CCCCCCCCn1ccc2cc(NC(=O)Cn3cc(CN4CCC(C)CC4)nn3)ccc21	-25.6% (active)
CCCC(O)Cn1ncc(C(=O)OCC)c1NC(=O)NCc1cccc(F)c1 (stereo not given)	68.6%
COc1cc2c3c(c1O)-c1ccccc1[C@@H]1OC(=O)N(CC2)[C@H]31	112%
C/C(=C(/c1ccc(Cl)cc1)c1ccc(OCCCN(C)C)cc1)c1ccc(Cl)cc1	16.9%
Cc1cc(C(=O)Nc2cc(Nc3ncccc3-c3ncnc4nc[nH]c34)ccc2F)cc(C(F)(F)F)c1	4.38% (active)
CCOC(=O)NN1CC(O)=C(c2nc(-c3ccc(Br)cc3)cs2)C1=N	78.4%
O=C1C(Cl)=C(NCCN2CCOCC2)C(=O)c2ncccc21	-33.5% (active)
O=C(Nc1ccc(F)cc1)Nc1ccccc1CNc1nc(Nc2ccc(OCCN3CCCC3)cc2)ncc1Cl	2.99% (active)
C[C@H]1[C@H](C)CC[C@]2(C(=O)O)CC[C@]3(C)C(=CC[C@@H]4[C@@]5(C)C[C@@H](Cc6cn([C@@H]7O[C@H](CO)[C@@H](O)[C@H](O)[C@H]7O)nn6)[C@H](O)C(C)(C)[C@@H]5CC[C@]43C)[C@H]12	95.4%
COC(=O)c1ccc2c(c1)c1c(C)c3ccncc3c(C)c1n2C	8.47% (active)
COc1cc(C(=O)c2c(-c3ccccc3)oc3c(OC)cccc23)cc(OC)c1O	13.4%
C=C1C(=O)O[C@H]2[C@H]1CC/C(CNC(=O)c1cc3ccccc3[nH]1)=C\CC[C@@]1(C)O[C@@H]21	-20.6% (active)

Compound	growth
O=P(O)(O)OCC1OC(n2cnc3c(NCc4ccccc4)ncnc32)C(O)C1O (stereo not given)	60.8%
CCN(CC)CCCNCc1cc(-c2ccccc2)nc2cc(Cl)ccc12	-17.3% (active)
COc1cc2nc(Nc3cccc(F)c3)nc(Nc3cc(C)[nH]n3)c2cc1OC	-31.1% [20 µM] (active)
CCC/C(=N\NC(N)=O)C(OC)OC	118%
O=C1c2cc3c(cc2-c2c1c1ccc(Cl)cc1c(=O)n2C[C@H](O)CO)OCO3	10.4%
CCSC1=CC(=O)c2ccccc2C1=O	2.73% (active)
COc1cc(-c2nc3occn3c2-c2ccnc(NCCCNS(=O)(=O)c3ccccc3)n2)ccc1F	26.5%
COC1=CC(c2ccc[nH]2)=N/C1=C\c1[nH]c(C)c(CC(=O)OCc2ccccc2)c1C	2.58% (active)
O=C(CSc1nnc2sc(Nc3cccc(Cl)c3)nn12)c1ccc(F)cc1	90.6%
COc1ccc(C2=Nc3c(N)ncnc3NC(c3cccc(Nc4ccnc5cc(C(F)(F)F)ccc45)c3)C2)cc1 (stereo not given)	15.5%
Nc1c(C(=O)Nc2cccc3ncccc23)sc2nc3c(cc12)C(=O)CCC3	31.1%
C#CCn1cnc2c(Nc3cccc(NC(=O)CCl)c3)ncnc21	13.2%
COc1cc2oc(-c3cccc(NC(=O)c4ccc5c(c4)OCO5)c3)cc(=O)c2c(OC)c1OC	17.4%
CCOC(=O)CSc1nc2sc3c(c2c(=O)n1-c1ccc([N+](=O)[O-])cc1)CCCCC3	75.2%
Cn1cc(-c2nn3cc(-c4ccccc4)nc3s2)c2ccccc21	29.3%
C=C1C(=O)O[C@H]2[C@H]1CC/C(COC(=O)NCCCCCCCCNC(=O)OC/C1=C/CC[C@@]3(C)O[C@H]3[C@H]3OC(=O)C(=C)[C@@H]3CC1)=C\CC[C@@]1(C)O[C@@H]21	-28.5% (active)
Oc1c(I)cc(-c2nc3ccccc3s2)cc1CN(Cc1ccccn1)Cc1ccccn1	13.1%
Cc1ncc(C(=O)Nc2ccc(CN3CCN(C)CC3)c(C(F)(F)F)c2)cc1C#Cc1cnc(N)c2ccncc12	-32.5% (active)
O=C1/C(=C/c2ccc(C(F)(F)F)cc2)COc2ccc(O)c(O)c21	3.76% (active)
O=C1N[C@@H]2[C@@H](O)[C@@H](O)[C@H](O)C[C@H]2c2cc3c(c(O)c21)OCCO3	1.56% (active)
